Test [1] is described as follows: qHTS assay to test for compound auto fluorescence at 535 nm (green) in HEK293 cells (AID 720680). A general note: Quantitative high-throughput screening tests each substance at several concentrations.
Test [2] can be described thus: qHTS assay to test for compound auto fluorescence at 460 nm (blue) in HEK293 cell free culture (AID 720681). In short, it runs like this: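 Test compounds were pinned into cell-free culture medium (DMEM with 10% FBS) and fluorescence was read directly at Ex/Em 405/460 nm. Signals were expressed as fluorescence equivalents of triamterene, with DMSO vehicle as control.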

Test [3] in a line: qHTS assay to test for compound auto fluorescence at 535 nm (green) in HEK293 cell free culture (AID 720682). In short, it runs like this:
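Cell-free medium (DMEM, 10% FBS) receives compound or DMSO by pintool. Plate read directly at Ex 485/Em 535 nm. Signal converted to fluorescein equivalency.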

Test [4] in a line: qHTS assay to test for compound auto fluorescence at 590 nm (red) in HEK293 cell free culture (AID 720683). The procedure, abridged:
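Tox21 10K library compounds were pinned into cell-free DMEM with 10% FBS and fluorescence was read at excitation 540 nm. Activity is expressed as Rose Bengal sodium equivalency.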

Test [5] in a line: qHTS assay to test for compound auto fluorescence at 590 nm (red) in HepG2 cell free culture (AID 720684). In short, it runs like this: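 Ex 540 / Em 590 nm read of compound in cell-free MEM (10% FBS). Rose Bengal sodium reference.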
A short description of test [6]: qHTS assay to test for compound auto fluorescence at 460 nm (blue) in HepG2 cell free culture (AID 720685). In short, it runs like this:
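Cell-free plates of MEM plus 10% FBS received 23 nL compound or DMSO vehicle; blue-channel (405/460 nm) intensity scored against triamterene as reference fluorophore.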

The nature of test [7]: qHTS assay to test for compound auto fluorescence at 535 nm (green) in HepG2 cell free culture (AID 720686).
Test [8] in a line: qHTS assay to test for compound auto fluorescence at 460 nm (blue) in HepG2 cells (AID 720687). In short, it runs like this:
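Cells (2,000/well in MEM with 10% FBS) attached overnight at 37 C, then were exposed to compound or DMSO for 1 hr at 37 C, 5% CO2. Fluorescence read at Ex/Em 405/460 nm, expressed as triamterene-equivalent signal.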

For test [9], the target named is Glucocorticoid receptor (Homo sapiens) (UniProt P04150). The test is described as follows: qHTS assay to identify small molecule agonists of the glucocorticoid receptor (GR) signaling pathway (AID 720691; active = well fitted activation curve with a large enough effect in the signal ratio in the repeat runs, not every such curve was filed as active; the % refers to the signal ratio). The settings on record: GR-bla HeLa, beta-lactamase reporter ratio, 18 h; activation: at 62.4 µM (top of the series). In short, it runs like this:
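Steps: seed GR-bla HeLa cells, incubate 4 h at 37 C/5% CO2; pin-transfer DMSO-dissolved compounds; incubate 18 h at 37 C; add LiveBLAzer B/G FRET substrate; after 2 h at room temperature, measure fluorescence.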

For test [10] the target is unchanged. The test is described as follows: qHTS assay to identify small molecule antagonists of the glucocorticoid receptor (GR) signaling pathway (AID 720692; active = well fitted inhibition curve with a large enough effect in the signal ratio in the repeat runs, not every such curve was filed as active; the % refers to the signal ratio; note: potency is the fitted concentration of half-maximal effect). In short, it runs like this:
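Antagonism was scored as loss of dexamethasone-driven (5 nM final) reporter signal in HeLa cells bearing a glucocorticoid response element–beta-lactamase construct, after 18 h compound exposure at 37 C and 2 h FRET substrate loading.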

SMILES strings stand for the structures. Results filed as inconclusive are left out. Calls of active or inactive are those of the source. Unless noted, calls come from the whole dose curve; as a rule, active = well fitted curve in the direction sought with a large enough effect in the repeat runs; inconclusive = weak or mixed curves; inactive = flat fitted curve, though single readings scatter. Non-standard residues stand in square brackets, D forms with d. Residues, ends and D or L forms follow the SMILES beside them. pGlu = O=C1CC[C@@H](C(=O)O)N1; Thz = O=C(O)[C@@H]1CSCN1

Sequence of Glucocorticoid receptor (Homo sapiens) (P04150 whole entry, looked up): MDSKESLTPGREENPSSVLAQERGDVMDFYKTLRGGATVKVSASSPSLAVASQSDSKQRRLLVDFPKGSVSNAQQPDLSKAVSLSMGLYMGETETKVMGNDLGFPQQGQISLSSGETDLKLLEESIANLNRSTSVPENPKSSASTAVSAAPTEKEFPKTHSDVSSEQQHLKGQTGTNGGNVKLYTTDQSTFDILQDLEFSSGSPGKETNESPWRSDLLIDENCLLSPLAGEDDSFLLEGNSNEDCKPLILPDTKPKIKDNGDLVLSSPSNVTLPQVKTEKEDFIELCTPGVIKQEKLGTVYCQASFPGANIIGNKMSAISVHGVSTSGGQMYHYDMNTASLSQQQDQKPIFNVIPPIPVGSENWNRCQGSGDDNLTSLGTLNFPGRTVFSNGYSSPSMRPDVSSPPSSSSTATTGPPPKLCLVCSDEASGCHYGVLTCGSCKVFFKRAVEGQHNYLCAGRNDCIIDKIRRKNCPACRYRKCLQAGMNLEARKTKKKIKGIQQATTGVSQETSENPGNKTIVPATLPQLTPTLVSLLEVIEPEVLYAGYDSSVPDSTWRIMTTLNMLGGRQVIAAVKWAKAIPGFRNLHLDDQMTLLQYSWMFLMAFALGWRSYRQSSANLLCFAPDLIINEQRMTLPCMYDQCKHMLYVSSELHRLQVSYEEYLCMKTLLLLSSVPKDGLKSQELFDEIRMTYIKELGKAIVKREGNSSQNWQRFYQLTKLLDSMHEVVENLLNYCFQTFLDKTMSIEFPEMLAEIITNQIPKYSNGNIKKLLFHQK

As to `NC(=O)Oc1ccc(Cc2ccccc2)cc1`, the Potency result in test [1], in test [2], in test [3], in [4], in [5] and in [7] was “inactive” throughout. Further, the Potency entry in test [9] and in [10] was “inactive” each time. For the same compound, the outcome in test [6] and in test [8] was inactive.

Turning to `COc1ccc(-c2noc(CC(=O)O)c2-c2ccc(OC)cc2)cc1`, the Potency entry in [1], in test [2], in test [3], in [4], in test [5] and in test [7] was “inactive” each time. Further, the Potency result in test [9] and in test [10] was “inactive” throughout. For the same compound, the compound was called inactive in [6] and in test [8].

For `N#CC(c1ccc(Cl)cc1)c1c(Cl)cc(-n2ncc(=O)[nH]c2=O)cc1Cl` (stereo not drawn), the Potency entry in test [1], in test [2], in test [3], in [4], in test [5] and in test [7] was “inactive” in each case. The outcome in [6] and in test [8] was inactive. Moreover, the Potency in test [10] was 23.9 µM (active).

As for `CN[C@@H]1[C@H](O[C@H]2[C@H](O[C@H]3[C@H](O)[C@@H](O)[C@H](N=C(N)N)[C@@H](O)[C@@H]3N=C(N)N)O[C@@H](C)[C@]2(O)CO)O[C@@H](CO)[C@H](O)[C@H]1O`, the Potency result in [1], in [2], in [3], in test [4], in [5] and in test [7] was “inactive” throughout. Moreover, the Potency result in test [9] and in test [10] was “inactive” in each case. The result in test [6] and in test [8] was inactive.

For the compound `C/C1=C2N=C(/C=C3N=C(/C(C)=C4\[N-][C@@](C)([C@@H]5N=C1[C@](C)(CCC(=O)NCC(C)OP(=O)(O)O[C@H]1[C@@H](O)[C@@H](n6cnc7cc(C)c(C)cc76)O[C@@H]1CO)[C@H]5CC(N)=O)[C@@](C)(CC(N)=O)[C@@H]4CCC(N)=O)[C@@](C)(CC(N)=O)[C@@H]\3CCC(N)=O)C(C)(C)[C@@H]/2CCC(N)=O.CC(=O)O.[Co]` (stereo partly drawn), the Potency entry in test [1], in [2], in test [3], in test [4], in [5] and in test [7] was “inactive” throughout. The Potency result in test [9] and in [10] was “inactive” in each case. Further, the compound was called inactive in [6] and in test [8].

Take `Nc1ncnc2c1ncn2CCOCP(=O)(O)O`: the Potency result in [1], in [2], in [3], in test [4], in test [5] and in test [7] was “inactive” each time. The Potency result in test [9] and in [10] was “inactive” in each case. Also, the outcome in test [6] and in [8] was inactive.

For the compound `CO/N=C(\C(=O)N[C@@H]1C(=O)N2C(C(=O)O)=C(CSc3nnnn3C)CS[C@H]12)c1csc(N)n1`, the Potency result in test [1], in [2], in test [3], in test [4], in [5] and in test [7] was “inactive” each time. Moreover, the Potency result in test [9] and in test [10] was “inactive” each time. The outcome in test [6] and in test [8] was inactive.

Consider `COC(=O)CC[C@H](N)C(=O)O`, for which the Potency result in [1], in test [2], in [3], in test [4], in test [5] and in [7] was “inactive” each time. Besides, the Potency entry in test [9] and in test [10] was “inactive” throughout. Moreover, the compound was called inactive in test [6] and in test [8].

For `O=C(O)c1cc2ccccc2c(Cc2c(O)c(C(=O)O)cc3ccccc23)c1O`, the Potency entry in test [1], in test [2], in test [3], in test [4], in test [5] and in [7] was “inactive” throughout. Further, the Potency entry in test [9] and in test [10] was “inactive” throughout. For the same compound, the compound was classed as inactive in test [6] and in [8].

With `O=C1NC(=O)[C@H]2[C@@H]1[C@@H]1C=C[C@H]2C1`, the Potency result in test [1], in test [2], in [3], in test [4], in test [5] and in test [7] was “inactive” in each case. In addition, the Potency result in test [9] and in test [10] was “inactive” each time. Moreover, the compound was classed as inactive in [6] and in test [8].

For `O=C(CCCCCCCCCCCCC1CCCC1)Nc1ccc(S(=O)(=O)c2ccc(NC(=O)CCCCCCCCCCCCC3CCCC3)cc2)cc1`, the Potency entry in [1], in test [2], in test [3], in [4], in test [5] and in [7] was “inactive” each time. Besides, the Potency entry in test [9] and in test [10] was “inactive” in each case. Moreover, the compound was classed as inactive in test [6] and in test [8].

`C[C@@H](O)[C@H]1C(=O)N2C(C(=O)[O-])=C(SC3Cn4cnc[n+]4C3)[C@H](C)[C@H]12` (stereo partly drawn): the Potency result in [1], in test [2], in [3], in [4], in test [5] and in [7] was “inactive” throughout. In addition, the Potency result in test [9] and in [10] was “inactive” each time. In addition, the compound was classed as inactive in test [6] and in [8].

As to `O=[N+]([O-])O[C@@H]1CO[C@H]2[C@@H]1OC[C@@H]2O`, the Potency entry in [1], in test [2], in test [3], in test [4], in test [5] and in test [7] was “inactive” in each case. For the same compound, the Potency result in test [9] and in test [10] was “inactive” each time. In addition, the outcome in test [6] and in test [8] was inactive.

As to `O=C1CC[C@@H](C(=O)N2CSC[C@H]2C(=O)O)N1` ([pGlu]-[Thz]-OH), the Potency entry in test [1], in test [2], in test [3], in [4], in test [5] and in test [7] was “inactive” in each case. Further, the Potency result in test [9] and in test [10] was “inactive” in each case. For the same compound, the outcome in test [6] and in [8] was inactive.

With `C/C1=C2N=C(/C=C3N=C(/C(C)=C4\[N-]C(C(CC(N)=O)C4(C)CCC(=O)NCC(C)OP(=O)([O-])OC4C(CO)OC(n5cnc6cc(C)c(C)cc65)C4O)C4(C)N=C1C(CCC(N)=O)C4(C)CC(N)=O)C(CCC(N)=O)C\3(C)C)C(CCC(N)=O)C/2(C)CC(N)=O.[CH3-].[Co+3]` (stereo not drawn), the Potency entry in test [1], in test [2], in test [3], in [4], in [5] and in test [7] was “inactive” throughout. The Potency entry in [9] and in [10] was “inactive” throughout. Also, the outcome in [6] and in test [8] was inactive.

Take `C[C@]12CC[C@@H]3c4ccc(OC(=O)c5ccccc5)cc4CC[C@H]3[C@@H]1CC[C@@H]2O`: the Potency result in [1], in test [2], in test [3], in [4], in [5] and in test [7] was “inactive” each time. The Potency entry in [9] is “inactive”. The compound was classed as inactive in test [6] and in test [8]. Further, in [10], the Potency is 6.01 µM (active).

Turning to `Nc1ccn(C[C@@H](CO)OCP(=O)(O)O)c(=O)n1`, the Potency entry in test [1], in [2], in [3], in test [4], in test [5] and in test [7] was “inactive” in each case. The Potency result in [9] and in test [10] was “inactive” each time. Moreover, the outcome in [6] and in [8] was inactive.

Turning to `Cn1c(=O)c2c(ncn2CCOC(=O)C(C)(C)Oc2ccc(Cl)cc2)n(C)c1=O`, the Potency result in test [1], in test [2], in test [3], in test [4], in test [5] and in test [7] was “inactive” each time. Further, the Potency result in [10] was “inactive”. Besides, the compound was called inactive in [6] and in test [8].
